In PubChem BioAssay (NCI):
The panel holds about 83,000 compounds, 20% with a hit somewhere; the sample as a whole holds those more often.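 The test compound was applied at a single concentration to cells in 96-well plates for 48 hours, and percent growth was recorded.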 A number with no mark means an inactive call. Activity calls are given as the source filed them. The calls were made as follows: active = growth percent below 10; inactive = the rest.

System: MDA-MB-468 breast
Assay: NCI-60 one-dose screen, 48 h (100 = growth as untreated, 0 = no growth, -100 = all killed)
Conditions: 10 µM unless noted

| SMILES | growth |
| --- | --- |
| Cc1ccc(S(=O)(=O)c2nc(S(=O)(=O)c3ccc(C)cc3)c(N3CCC(O)CC3)s2)cc1 | -20.7% (active) |
| COc1ccc2c(c1)C(=N/N=C(\C)c1ccc(OC)c(S(N)(=O)=O)c1)C(=O)N2 | 78.6% |
| COc1cc2oc(-c3cccc(C(=O)Nc4ccc(Cl)cc4)c3)cc(=O)c2c(OCCNC(=O)[C@H](CCC(=O)OC(C)(C)C)NC(=O)OC(C)(C)C)c1OC | 105% |
| COc1ccc(-c2nc3cc(C)ccc3n2CC(=O)N=Nc2c(O)[nH]c3ccc(Cl)cc23)cc1 | -42.6% (active) |
| O=C(c1ccc(OCCN2CCOCC2)cc1)C1[C@H](c2ccc(Cl)cc2)[C@@H](c2ccccc2)NC12C(=O)Nc1ccc(Br)cc12 (stereo not given in full) | -8.11% (active) |
| Cc1ccccc1[C@H]1C(C(=O)c2ccc(Cl)cc2)C2(N[C@@H]1c1ccccc1)C(=O)Nc1ccc(Cl)cc12 (stereo not given in full) | -19.1% (active) |
| COc1cc(C2CC(c3cc(OC)c(OC)c(OC)c3)=NN2C(C)=O)ccc1OCc1ccccc1 (stereo not given) | 34.2% |
| Cc1cccc(NC(=O)[C@]23CCC(C)(C)CC2C2=CCC4[C@@]5(C)C[C@@H](O)[C@H](O)[C@@](C)(CO)C5CC[C@@]4(C)[C@]2(C)CC3)c1 (stereo not given in full) | -8.73% (active) |
| CC12CC[C@@H]3[C@]4(C)COC(c5cn[nH]c5-c5ccc(Cl)cc5)O[C@@H]4CC[C@@]3(C)[C@@H]1CC(C1=CCOC1=O)O2 (stereo not given in full) | 0.753% (active) |
| S=c1c2ccccc2nc2n1CCc1c-2[nH]c2ccccc12 | 47.9% |
| CCCCSc1nc(NCCc2c[nH]c3ccccc23)c(C#N)c(-c2ccccc2)n1 | 3.04% (active) |
| CC(C)c1sc(NC(=O)c2cc(NC(=O)c3cc(NC(=O)c4cscn4)cn3C)cn2C)nc1C(=O)NCCCN(C)C | -62.7% (active) |
| CC(=O)Nc1ccc(-n2cnc3ccc(-c4ccc(O)cc4)cc32)cc1 | 22% |
| Cc1ccc(NCC(=O)Cn2cc(COc3ccc(C=Nc4cnc5ccccc5c4)cc3)nn2)cc1 | 100% |
| Cc1ccc([C@H]2C(C(=O)c3ccc(Cl)cc3)C3(N[C@@H]2c2ccccc2)C(=O)Nc2ccc(Br)cc23)cc1 (stereo not given in full) | 59.5% |
| Cn1cc(-c2nnc(N)nc2-c2c[nH]c3ccc(Br)cc23)c2cc(Br)cnc21 | 25% |
| O=C(c1ccccc1)c1ccc2nc(-c3ccc(F)cc3)[nH]c2c1 | 42.8% |
| COc1ccc(-c2nc(SCC(C)C)nc(NCCc3c[nH]c4ccccc34)c2C#N)cc1 | 58.4% |
| S=C(Nc1ccccc1)Nc1ccc(OCc2nc3ccccc3[nH]2)cc1 | 21.9% |
| O=C(/C=C/Nc1ccc(Cl)cc1)c1ccc2c(c1)Nc1ccccc1S2 | 43.4% |
| COc1ccc(C(=O)/C=C/c2ccc(OCc3ccc(F)cc3)c(OC)c2)cc1OC | 8.91% (active) |
| COc1c(F)ccc(C(=O)Nc2ccc3nc(NC(=O)C4CCCN(S(=O)(=O)c5cccc(C(F)(F)F)c5)C4)sc3c2)c1F (stereo not given) | 101% |
| Cn1cc(-c2cc(N)n3nc(-c4c[nH]c5ccccc45)cc3n2)c2cccnc21 | -54.3% (active) |
| Cc1ccc(C(=O)CSc2nc3ccc(C)cc3c(=O)n2-c2ccc(F)cc2)cc1 | 67.2% |
| Cc1nc(Nc2ccccn2)sc1C(=O)CC(SCC(=O)Nc1ccc(Cl)cc1)c1ccccc1F (stereo not given) | -22.1% (active) |
| O=c1onc(-c2cc3ccccc3nc2Cl)n1-c1cccc2ccccc12 | -25.2% (active) |
| N#Cc1c(-c2cccc(Cl)c2Cl)cc(-c2c[nH]c3ccccc23)[nH]c1=O | 46.5% |
| CC(=O)OC[C@@]1(C)C2CC[C@]3(C)C(CC=C4C5CC(C)(C)CC[C@]5(C(=O)Nc5ccc(Br)cc5)CC[C@]43C)[C@@]2(C)C[C@@H](OC(C)=O)[C@@H]1OC(C)=O (stereo not given in full) | 4.65% (active) |
| Cc1cc(C)cc(NC(=O)Cn2cc(COn3nnc4ccccc43)nn2)c1 | 98.7% |
| Cn1cc(-c2cc3nc(-c4cn(C)c5ncc(Br)cc45)cc(N)n3n2)c2ccccc21 | -78.9% (active) |
